Compound activity as filed in PubChem BioAssay.
A selection: hits, their analogues and other compounds. The true share with any hit is near 11%.
BAZ2B inh = blocks human BAZ2B; Potency, µM (doses to about 114 µM), actives largely listed as inhibitors; Q9UIF8; AID 504333; actives 4.4% (n = 360,000); AlphaScreen BAZ2B-H3K14Ac peptide displacement; also: nearly all actives have a fitted effect of over 60% in size
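Multi-concentration screen (max 110 uM) measuring displacement of acetylated histone H3 peptide from BAZ2B by AlphaScreen, using 50 nM protein, 50 nM peptide and 10 ug/mL streptavidin donor plus Ni-chelate acceptor beads.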
G9a block = inhibitors of human histone lysine methyltransferase G9a; Q96KQ7; G9a H3K9 monomethylation, AlphaScreen, 2 h; Potency, µM (highest dose often 102 µM), hits mostly inhibitors; actives 8.8% (n = 350,000); AID 504332; also: nearly all actives have a fitted effect of over 75% in size
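Step 1: enzyme (final 20 nM) with compound, 15 min RT. Step 2: substrate peptide 500 nM and SAM 20 uM, 2 h RT. Step 3: anti-H3K9me1 antibody and AlphaScreen beads, 10 min, then plate read.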
JMJD2A Tudor inh = inhibitors of human JMJD2A Tudor domain. AlphaScreen JMJD2A-Tudor / H3K4me3 peptide binding. Potency, µM (doses to about 114 µM), most hits filed as inhibitors. actives 4.4% (n = 390,000); also: nearly all actives have a fitted effect of over 50% in size
HP1b binding inh = inhibitors of HP1-beta chromodomain binding to methylated histone tails. P83916. AlphaScreen HP1-beta / biotin-H3K9me3 peptide binding. Potency, µM (top dose mostly 114 µM), usual class: inhibitors. actives 0.56% (n = 390,000). AID 540317; also: nearly all actives have a fitted effect of over 70% in size
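Compound inhibition of the preformed complex between 50 nM HP1-beta and 50 nM biotinylated H3K9me3 peptide was read by AlphaScreen. Buffer was PBS pH 7.4 with 0.01% Tween-20. Incubations ran 30 min at room temperature, with 10 ug/mL donor/acceptor beads.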
L3MBTL1 block = inhibitors of human L3MBTL1; Q9Y468; AlphaScreen L3MBTL1–H3K9me1 peptide binding; Potency, µM (top dose mostly 57.1 µM), usual class: inhibitors; actives 0.66% (n = 230,000); AID 485360; also: nearly all actives have a fitted effect of over 60% in size
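AlphaScreen assay: L3MBTL1 (50 nM final) was preincubated 30 min at room temperature with biotinylated H3(1-15)K9me1 peptide (75 nM final), then 30 min with library compounds; streptavidin donor and nickel chelate acceptor beads (10 ug/mL final) added, 30 min dark.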
Of the large screens only hits and unclear results are named; the others gave an inactive call. Calls follow the shape of the dose curve; as a rule, active = well fitted inhibition curve with a large enough effect; inconclusive = small, poorly fitted or top-dose-only effect; inactive = no such curve, though single readings can be large or run the other way.

Cc1ccc(-c2cc(C3C4C=CCC(C)C4C(=O)N3Cc3ccccc3)ccc2F)cc1 (centres undefined)	none (no result: BAZ2B inh, G9a block, L3MBTL1 block)
O=S(=O)(c1ccccc1)c1nc(-c2ccccc2)oc1N1CCN(c2cccc(Cl)c2)CC1	none (no result: L3MBTL1 block)
COc1ccc(O[C@H]2C=C[C@@H](c3ccccc3)O[C@@H]2COC(=O)CC/C(C)=N/O[C@@H](C)CN2CCCCc3nc(C)c(C)cc32)cc1	G9a block 35µM (no result: JMJD2A Tudor inh, HP1b binding inh)
O=[N+]([O-])c1ccc(C2NS(=O)(=O)N=C3CCCCCN32)cc1 (centres undefined)	G9a block 25µM
Cn1cccc1Cc1nnc(SCC(=O)NCc2ccc(F)cc2)n1-c1ccc(F)cc1	BAZ2B inh inconclusive, G9a block 50µM
Cc1sc(-n2c(C)cc(/C=N/n3cnnc3)c2C)c(C#N)c1C	BAZ2B inh inconclusive, G9a block 8.9µM, JMJD2A Tudor inh inconclusive
Cc1ccc(OCC(=O)NNC(=S)NC(=O)C2CCCCC2)c(C)c1	G9a block 18µM (no result: L3MBTL1 block)
CCOC(=O)c1cc2c(=O)n3ccccc3nc2n(Cc2ccco2)c1=NC(=O)c1c(F)cccc1Cl	none (no result: L3MBTL1 block)
CCOC(=O)c1nnc(-c2ccccc2)nc1Sc1c(Cl)cccc1Cl	BAZ2B inh inconclusive, G9a block 40µM, JMJD2A Tudor inh inconclusive (no result: L3MBTL1 block)
Cc1ccc(C)c(NC(=O)c2ccc(CN3CC(=O)N4CCCCC4C3=O)cc2)c1 (centres undefined)	none (no result: L3MBTL1 block)
CN(c1ccccc1)S(=O)(=O)c1cccc(NC(=O)CN2C(=O)NC3(CCCC3)C2=O)c1	G9a block 56.2µM
CCOC(=O)/C(=C/C=C1\Sc2cc(C)c(C)cc2N1CC)C(C)=O	BAZ2B inh 40µM
O=S(=O)(c1ccc2c(c1)OCCO2)N1CCN(S(=O)(=O)c2cc(F)c(F)cc2F)CC1	none (no result: BAZ2B inh, G9a block, HP1b binding inh, L3MBTL1 block)
C[n+]1ccccc1/C=C/c1ccc(F)c(F)c1	BAZ2B inh inconclusive
Cc1cc(F)ccc1NC(=O)Cn1c(=O)ccc2cc(S(=O)(=O)N3CCC(C)CC3)ccc21	none (no result: L3MBTL1 block)
NNc1nc2ccc(F)cc2s1	BAZ2B inh 45µM, G9a block inconclusive, JMJD2A Tudor inh inconclusive
CCCC(=O)NC(=S)Nc1cccc(-c2nc3ncccc3o2)c1	G9a block 22.4µM
CC(=O)C1=C(O)C(=O)N(CCc2ccccc2)C1c1ccccc1[N+](=O)[O-] (centres undefined)	none
CCc1c(C)sc(NC(=O)CN2CCN(C(=O)c3ccco3)CC2)c1C(=O)OC	BAZ2B inh inconclusive, G9a block 79µM, JMJD2A Tudor inh inconclusive (no result: L3MBTL1 block)
Cc1nc2ccccc2n1CCc1nc2c3ccccc3nc(=S)n2[nH]1	G9a block 14.1µM, JMJD2A Tudor inh 63.1µM (no result: L3MBTL1 block)
Cc1ccc(OCC(=O)NNC(=O)c2ccc(NC(=O)C3CC3)cc2)c(C)c1	none (no result: L3MBTL1 block)
COC(=O)c1ccc(NC(=O)CCn2cccc2)cc1	BAZ2B inh inconclusive
CCN(CC)CCNC(=O)c1c(O)c2c([nH]c1=O)CCCC2	G9a block 79µM
S=C(Nc1ccc(-c2nc3ccccc3[nH]2)cc1)Nc1cccnc1	G9a block 44.7µM (no result: L3MBTL1 block)
CC(C)CC(=O)NC(=S)Nc1cccc(NC(=O)c2ccccc2Cl)c1	G9a block 7.94µM, JMJD2A Tudor inh inconclusive (no result: L3MBTL1 block)
CC(C)(C)S(=O)(=O)c1cnc(-c2cnccn2)nc1N	none (no result: L3MBTL1 block)
CCOC(=O)c1c(S(=O)(=O)NCC(=O)N(C)Cc2ccccc2)c(C)n(C)c1C	none (no result: L3MBTL1 block)
CCOC(=O)COc1ccc(C)cc1C(=O)c1ccn2nc(-c3ccc(Cl)cc3)cc2n1	none (no result: L3MBTL1 block)
CCN(CC)C(=O)c1sc(NC(=O)c2ccoc2C)c(C(=O)OC)c1C	G9a block 13µM, HP1b binding inh inconclusive
COc1cccc(CNC(=O)C2Cc3cc(S(=O)(=O)N4CCCCCC4)ccc3N2C(C)=O)c1 (centres undefined)	none (no result: L3MBTL1 block)
O=C(C1=C(O)C(=O)N(CC2CCCO2)C1c1cccnc1)c1ccco1 (centres undefined)	BAZ2B inh inconclusive, G9a block 40µM, JMJD2A Tudor inh inconclusive
Cc1cccc(NC(=O)Cn2c(=O)n(CCc3ccccc3)c(=O)c3sc4ccccc4c32)c1	none (no result: L3MBTL1 block)
CC1=C(C(=O)Nc2ccccc2)C2(CCCCC2)C(C#N)=C(SCC(N)=O)N1	BAZ2B inh inconclusive, JMJD2A Tudor inh 14µM (no result: L3MBTL1 block)
COc1ccc(NC(=O)c2sc3nc(-c4cc5ccc(OC)cc5oc4=O)[nH]c(=O)c3c2C)cc1	none (no result: L3MBTL1 block)
COc1ccc(NC(=O)C(C)Sc2ccccc2)cc1 (centres undefined)	G9a block 45µM (no result: L3MBTL1 block)
O=C(NC1CCCCCC1)C1CCN(C(=O)N2CCOc3ccccc32)CC1	none (no result: L3MBTL1 block)
Cc1ccc(-c2nnc(SCC(=O)Nc3cccnc3Cl)n2N)cc1	none (no result: BAZ2B inh, G9a block)
O=[N+]([O-])c1cc(/C=N/O)ccc1Sc1ccccc1	BAZ2B inh 50µM, G9a block inconclusive, JMJD2A Tudor inh 56µM (no result: L3MBTL1 block)
CC(C)(CCC(=S)N1CCOCC1)C1CCCCC1	G9a block 8.91µM
O=C(O)c1cccc(Nc2nc3ccccc3nc2NS(=O)(=O)c2cccs2)c1	G9a block 44.7µM (no result: L3MBTL1 block)
CN(C(=O)COc1ccccc1)c1nnc(C23CC4CC(CC(C4)C2)C3)s1	G9a block 14.1µM
CC1(C)CC(=O)c2cc(-c3nc(-c4ccc(Br)cc4)cs3)c(=O)n(-c3ccccc3)c2C1	none (no result: L3MBTL1 block)
C#CCOCCOCCOCCNc1nc(N2CCOCC2)nc(N2CCN(C(=O)[C@H]([C@@H](C)CC)n3cc([C@@H](N)CO)nn3)CC2)n1	G9a block inconclusive, HP1b binding inh inconclusive
O=C(Nc1ccc(Cl)cc1)N1CCN(c2ccccc2)CC1	none
CCN1Cc2c(/C=C/c3ccccc3)nc3ccc(OC)cc3c2N(c2cccc(Cl)c2)C1	BAZ2B inh inconclusive, G9a block 13µM
C#CCOCCOCCOCCNc1nc(N2CCN(C(=O)CCCCCCCCCCNC(=O)[C@H](CO)n3cc(CCCSC)nn3)CC2)nc(N2CCN(C(=O)CCCCCCCCCCNC(=O)[C@H](CCCCN)n3cc(C[C@@H](C)CC)nn3)CC2)n1	BAZ2B inh inconclusive (no result: JMJD2A Tudor inh, HP1b binding inh)
Cc1n[nH]c(C)c1CCC(=O)N/N=C/c1c(C)[nH]c2ccccc12	BAZ2B inh inconclusive (no result: L3MBTL1 block)
C=CCNCCCOc1ccc(C)cc1Br	none
O=C(Cn1cc(SCc2ccc(F)cc2)c2ccccc21)N1CCCCC1	none (no result: L3MBTL1 block)
CC(C)c1ccc(C2C(C(=O)c3ccco3)=C(O)C(=O)N2CCN2CCOCC2)cc1 (centres undefined)	G9a block 50.1µM (no result: L3MBTL1 block)
S=C(NCc1ccc2[nH]c3c(c2c1)CCCC3)Nc1ccccc1	BAZ2B inh 32µM, G9a block inconclusive, JMJD2A Tudor inh 35µM, HP1b binding inh inconclusive
Cc1cc2ccccc2n1CCNC(=O)C1CC1	G9a block 70.8µM, JMJD2A Tudor inh inconclusive
Cc1ccc(NC(=O)CCSc2nc(-c3ccc4c(c3)OCO4)cc(C(F)(F)F)n2)cc1	none (no result: L3MBTL1 block)
O=C(O)c1cc(F)c(S(=O)(=O)N2CCN(S(=O)(=O)c3ccc4c(c3)OCCO4)CC2)cc1F	none (no result: BAZ2B inh, G9a block, HP1b binding inh, L3MBTL1 block)
